CBX7 inh = blocks human CBX7 binding to H3K27me3 peptide. O95931. AlphaScreen His6-CBX7 / biotin-H3K27me3 peptide binding; active compounds read low. normalised signal (fraction of DMSO) (concentration not given with the values). 1.1% of 66,000 active. AID 1224903; in the data active means normalised signal below about 0.5
Target sequence (O95931 whole entry, looked up): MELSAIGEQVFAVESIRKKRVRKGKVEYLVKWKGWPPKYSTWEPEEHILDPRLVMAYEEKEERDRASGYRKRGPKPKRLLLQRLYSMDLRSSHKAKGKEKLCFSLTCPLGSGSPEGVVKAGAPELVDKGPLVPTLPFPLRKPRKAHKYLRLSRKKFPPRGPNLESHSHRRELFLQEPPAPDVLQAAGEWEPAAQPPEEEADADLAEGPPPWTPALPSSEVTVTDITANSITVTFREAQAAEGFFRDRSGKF
* marks the source's active call; other numbers are inactive results. Shown is part of a subset that was picked to be rich in hits.

SMILES	CBX7 inh
O=C1CSc2ccc(C(=O)N3CCN(c4cccc(Cl)c4)CC3)cc2N1	0.93
Cc1ccc(Nc2c(-c3ccccn3)nc3ccc(C)cn23)cc1	0.084*
Cc1ccc(C)c(-c2csc(Nc3ccc(S(=O)(=O)Nc4cc(C)on4)cc3)n2)c1	0.9
COc1ccc2[nH]c(C)c(CCNC(=O)Cn3nc(C(F)(F)F)cc3C)c2c1	0.79
O=C(NCCc1c[nH]c2ccccc12)c1csc2c1CCCCC2	1
CCc1ccc(NC(=O)N(C2CCCCCC2)C2CCN(C(C)=O)CC2)cc1	1
C=CCn1c(=O)c(C(=O)Nc2ccc(F)cc2)c(O)c2ccccc21	1
CCc1ccc(S(=O)(=O)Nc2ccc3oc4c(c3c2)CC(C(C)(C)C)CC4)cc1 (stereo unspecified)	0.78
Cc1ccc(CNC(=O)CSCc2nc(-c3ccc(C)cc3)oc2C)cc1	0.96
O=C(NCC1CCCO1)c1ccc2c(c1)N(Cc1ccccc1F)C(=O)c1ccccc1S2=O (stereo unspecified)	0.95
CCc1ccccc1Nc1nc(-c2c(C)nc3ncccn23)cs1	0.77
CCOc1cccc2sc(NC(=O)c3ccc(S(=O)(=O)N4CC(C)OC(C)C4)cc3)nc12 (stereo unspecified)	1.3
O=C(CCCn1c(=O)[nH]c2ccccc2c1=O)N1CCN(c2cccc(Cl)c2)CC1	0.95
CCOC(=O)c1ccc(NC(=O)C(=O)NCCc2ccc(OC)c(OC)c2)cc1	1
COc1ccc(CNC(=O)c2cc3c(s2)-c2ccccc2OC3)c(OC)c1	1.4
O=C(NCCCn1ccnc1)c1cc(-c2ccco2)on1	0.42*
CCOc1ccc(N(CC)S(=O)(=O)c2ccc3c(c2)CCN3C(=O)CC)cc1	0.95
Cc1nc(NCCc2ccc3c(c2)OCCO3)c2cc(-c3ccccc3)sc2n1	0.36*
CSc1cccc(Nc2cc(C(=O)NCc3cccs3)c3ccccc3n2)c1	1.2
Cc1ccc(NC(=O)c2c(C)c(-c3ccc(Cl)cc3Cl)nc3ccccc23)cc1C	1.1
CC(C)c1ccc2oc(-c3ccc(NC(=O)c4ccc(Cl)cc4)cc3)nc2c1	0.97
CCC(=C(c1ccc(OC)cc1)c1ccc(OC)cc1)c1cn(CCCN(C)C)c2ccccc12	0.27*
COc1ccc(CNc2ccc3c(c2)ncn3-c2ccc(C)cc2)cc1	0.27*
CC(C)n1cnc2cc(NCc3ccc(Br)cc3)ccc21	0.38*
CCOC(=O)c1cnc2ccc(OCC)cc2c1Nc1ccc2c(c1)OCCO2	0.87
SMILES	CBX7 inh
Cc1cccc(NC2c3ccccc3C(=O)N2c2ccc(Cl)cn2)c1C (stereo unspecified)	0.93
CC(C)c1ccc(NC(=O)C(c2ccccc2)N2CCc3ccccc32)cc1 (stereo unspecified)	0.49*
Cc1ccc2c(c1)-c1c(cnn1CC(=O)NC1CCC(C)CC1)CO2 (stereo unspecified)	1.1
c1ccc(COc2ccc(Oc3ncnc4sc5c(c34)CCCC5)cc2)cc1	1.2
COC(=O)c1ccccc1NC(=O)CCc1c(C)nc2cc(-c3ccccc3)nn2c1C	0.99
CCCOc1ccc(-c2nc(Oc3ccc(Cl)cc3)c3ccccc3n2)cc1	1.2
COc1ccc(-c2cc(C(=O)NC3CCCCC3)no2)cc1	1.3
CCOc1ccc(NC(=O)C(NS(=O)(=O)c2ccc3c(c2)CCN3C(=O)CC)C(C)C)cc1 (stereo unspecified)	0.92
CCOc1ccc(CNc2sc3c(c2C(=O)Nc2ccc(OC)cc2)CCC3)cc1	0.7
Cc1cccc(-c2nc(CN3CCCC(C(=O)NC4CCC(C)CC4)C3)c(C)o2)c1 (stereo unspecified)	1
Cc1ccc(-c2nc(-c3c[nH]c4ccccc34)[nH]c2-c2ccc(C)cc2)cc1	0.37*
COCCCNC(=O)CSc1nc(-c2cccc(OC)c2)[nH]c1-c1ccccc1	0.97
NC(=O)Cn1c(=O)n(CCc2c[nH]c3ccccc23)c(=O)c2cccnc21	1.1
COC(=O)c1c[nH]n2c(NC3CCCCCC3)c(-c3ccc(Cl)cc3)nc12	0.57
Cc1[nH]c2ccc(OCc3ccccc3)cc2c1CCNC(=O)c1cccc(Br)c1	0.65
CCOc1ccc(NC(=O)c2c(NCc3cccs3)sc3c2CCC3)cc1	0.9
Cc1cc(Cl)ccc1NC(=O)CC1Sc2ccccc2NC1=O (stereo unspecified)	1
Cc1ccc(-c2noc(CCC(=O)N3CCN(c4ccc(Cl)cc4)CC3)n2)cc1	1
CC1CCCCN1S(=O)(=O)c1ccc(C(=O)Nc2nc(-c3ccncc3)cs2)cc1 (stereo unspecified)	1
Cc1ccccc1Nc1nc(-c2sc(N)nc2C)cs1	0.66
CCOC(=O)c1ccc(NC(=O)CC2C(=O)N(c3ccccc3)C(=O)N2Cc2ccc(F)cc2)cc1 (stereo unspecified)	0.99
Cc1cccc(OCc2nc(C#N)c(NCCN(C)C)o2)c1	1
O=C(CN1CCCCCC1)Nc1c2c(nc3c1CCC3)CCCC2	0.074*
COc1cccc(CNS(=O)(=O)c2ccc3[nH]cc(C(=O)O)c(=O)c3c2)c1	0.9
COc1ccc(N2CCN(C(c3cccs3)C(C)NS(=O)(=O)c3ccc(F)cc3)CC2)cc1 (stereo unspecified)	0.49*
Cc1nc(SCC(=O)c2ccc3c(c2)OCCO3)c2cc(-c3ccccc3)sc2n1	1
COc1ccccc1NC(=O)CSc1nccn1-c1cccc(Cl)c1	0.97

Assay outcomes: PubChem, Bradner/Qi Labs at DFCI
